Bioassay records as filed in PubChem.
TRPML1 inh: blocks the human TRPML1 channel; TRPML1-inducible cells, Ca2+ dye fluorescence, FDSS; stronger effect = lower value; inhibition of EC80 agonist-evoked calcium signal; activity change, negative = inhibition, % (test concentration not listed); 390,000 tested, 0.02% active; in the data active = activity change below about -50%; inconclusive = between about -30% and that limit;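 note: stimulus is agonist 54-4 at its EC80 concentration; % is set by controls: 0 for no effect and ±100 for the full control effect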
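Calcium fluorescence in TRPML1-DL cells induced overnight with Tet: a 110 s read after compound pin addition, then a 110 s antagonist read after challenge with 54-4 at 4 uM final (EC80).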
TRPML1 agonist: activates the human TRPML1 channel; TRPML1-expressing cells, Ca2+ dye fluorescence, FDSS; AID 624414; 410,000 tested, 0.12% active; activation, % (test concentration not listed); Q9GZU1; in the data active = activation above about 50%; inconclusive = mostly about 30% to 49%; note: 0% is about no effect
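TRPML1-DL cells, Tet-induced overnight (~16 h, 37 degrees C), loaded 45-90 min at room temperature with Ca8 no-wash calcium dye plus quencher. FDSS fluorescence: 10 s baseline, compound pin-transfer, 110 s agonist read, then EC80 54-4 (4uM final) and 110 s antagonist read.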
DRD3 antagonist: antagonists of human D3 dopamine receptor | P35462 | D3R cells, DiscoveRx beta-arrestin luminescence, antagonist mode; stronger effect = lower value | max response, negative = inhibition, % | 360,000 tested, 2.5% active | AID 652054; in the data active = max response below about -50%; inconclusive = no clear call, values can overlap the other calls; note: % is set by controls: 0 for no effect and ±100 for the full control effect
Target sequence (P35462 whole entry, looked up): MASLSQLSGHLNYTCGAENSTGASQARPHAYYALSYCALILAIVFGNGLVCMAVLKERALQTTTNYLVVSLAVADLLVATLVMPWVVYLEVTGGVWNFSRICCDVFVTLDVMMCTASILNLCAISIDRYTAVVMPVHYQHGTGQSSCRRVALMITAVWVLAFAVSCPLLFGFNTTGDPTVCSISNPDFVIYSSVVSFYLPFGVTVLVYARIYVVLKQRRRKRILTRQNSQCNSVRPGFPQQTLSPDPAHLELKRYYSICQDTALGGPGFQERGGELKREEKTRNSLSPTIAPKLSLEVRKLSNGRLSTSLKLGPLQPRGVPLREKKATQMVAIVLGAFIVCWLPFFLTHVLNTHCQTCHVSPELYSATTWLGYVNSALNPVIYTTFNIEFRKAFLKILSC
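Cells expressing the human receptor were seeded at 1500 cells/well, incubated overnight at 37 degrees C in 5% CO2, then exposed to library compounds with dopamine controls for 90 minutes at 37 degrees C before luminescent detection.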
D3 ag: agonists of human D3 dopamine receptor; 410,000 tested, 0.58% active; AID 652048; D3R DiscoveRx beta-arrestin cells, luminescence, 90 min; max activation, %; P35462; in the data active = max activation above about 30%; note: 0% is about no effect
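Cells at 1500/well, incubated overnight, then treated with pinned compounds (dopamine as control) for 90 min at 37 degrees C. DiscoveRx reagent added for 30 - 60 minutes at room temperature; luminescence read.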
An asterisk follows results filed as active; ? = inconclusive; nt = no result given. Only some compounds are listed: those with a hit (about 2.9% of all), similar ones and a draw of the others.

SMILES	TRPML1 inh	TRPML1 agonist	DRD3 antagonist	D3 ag
Fc1ccc(/C=C/c2ccc3ccccc3n2)cc1	nt	0	nt	nt
Cc1ccc(C(=O)NNC(=S)Nc2cccc3ccccc23)s1	0	0	-95*	-3
COc1cc(NC(=O)CCN2CCN(C/C=C/c3ccccc3)CC2)cc(OC)c1	-5	-1	-59*	3
COc1ccc(OC)c(-c2cc(C(=O)Nc3cccc(Cl)c3C)no2)c1	-1	1	nt	5
COc1ccc(Cn2c(O)c(C=Nc3ccccc3C(=O)O)c3ccccc3c2=O)cc1	11	3	67	23
COc1cc(CNCc2ccccc2)c(Br)cc1OC1CCCC1	10	0	-62*	-18
COc1ccccc1C(NC(C)=O)c1cc(Cl)c2cccnc2c1O (stereo not given)	22	0	-54*	3
COc1cc(C(=O)Nc2ccc3oc(-c4ccccc4)nc3c2)cc(OC)c1OC	16	0	nt	8
O=c1cc(CO)oc(CN2CCN(c3cccc(C(F)(F)F)c3)CC2)c1O	10	0	-64*	1
C#CC(=O)N(c1ccc(OC)cc1OC)C(C(=O)NC1CCCC1)c1cccs1 (stereo not given)	22	0	-51*	-7
Cn1c(SCC(=O)N2CCOCC2)ncc(C(=O)Nc2ccc(F)cc2)c1=O	15	1	nt	0
COc1ccc2cc([C@@H](C)C(=O)O)ccc2c1	?	-1	-28	-13
CC(CCc1ccccc1)NCc1cccc2ccccc12 (stereo not given)	nt	nt	-54*	3
O=C(CCCn1c(=O)c2cccn2c2ccccc21)Nc1cccc(Cl)c1	39	2	nt	-13
CC[C@@]12C(=O)N(c3ccc(C)cc3)C(=O)N1[C@H](c1cccc(C)c1)[C@@H]1C(=O)N(Cc3ccccc3)C(=O)[C@@H]12	-7	0	0	30*
COCCN1C(=O)N[C@@H](c2cccs2)C(C(C)=O)=C1C	-18	0	-17	35*
CC(=O)c1cccc(CN2CCN(C3CCCCC3)C(CCO)C2)c1 (stereo not given)	-18	0	-54*	-7
Cc1cc(C)cc(N(CC(=O)Nc2c(C)cc(C)cc2C)S(=O)(=O)c2c(C)nn(C)c2C)c1	1	1	nt	78*
CN1CCN(C(=O)c2ccc3ccccc3c2)CC1	5	0	-83*	-61
CCOC(=O)COc1ccc2ccccc2c1/C=C/[N+](=O)[O-]	9	17	-52*	-7
Cc1ccccc1OCCCCCNCCO	-7	0	-15	-33
COc1cccc(CNC(=O)C2CCC(CNS(=O)(=O)c3ccc(Br)s3)CC2)c1 (stereo not given)	-2	2	nt	-5
CCc1ccc(NC(=S)NC2CCN(Cc3ccccc3)CC2)cc1	3	0	-29	-7
Cc1ccc(Nc2nc(NCc3ccco3)nc3nccnc23)c(C)c1	nt	0	nt	nt
CC(C)c1ccc(Nc2c(-c3ccccc3O)nc3cnccn23)cc1	59	1	nt	38*
SMILES	TRPML1 inh	TRPML1 agonist	DRD3 antagonist	D3 ag
O=[N+]([O-])c1ccccc1/C=N/n1c(-c2cccnc2)n[nH]c1=S	-3	-1	-86*	-18
C=CCc1ccc(OCC(O)CN2CCCCC2)c(OC)c1 (stereo not given)	-7	-1	-17	1
O=C(NCCN1CCN(c2ccccc2)CC1)c1ccccc1F	-12	-1	-56*	16
O=C(Cn1cc(S(=O)(=O)Cc2ccc(F)cc2)c2ccccc21)NCCc1ccccc1	26	1	nt	-17
C=CC[C@@H](CC(=O)N(CCO)Cc1ccccc1)C(=O)N[C@@H](C)COC(=O)[C@@H](CC=C)CC(=O)OC(C)(C)C	-7	0	17	4
O=C(N/N=C(\c1ccccc1)c1ccccn1)c1ccccc1Cl	7	0	?	-4
C=CC[C@@H](CC(=O)N(CCO)Cc1ccccc1)C(=O)N[C@H](C)COC(=O)[C@@H](CC=C)Cc1ccc(F)cc1	14	2	162	40*
O=S(=O)(Nc1nc2ccccc2[nH]1)c1ccc(Cl)cc1	16	0	-22	-6
O=C(Nc1ccc(N2CCCCC2)cc1)c1ccc2ccccc2n1	?	87*	-12	-5
Clc1cc(Br)ccc1OCCN1CCOCC1	26	1	?	-15
COC(=O)Oc1c(Br)c(=O)oc2ccccc12	-21	0	-82*	-1
CCN(CC)CCCOc1cc2nc(N3CCCN(C)CC3)nc(NC3CCN(C)CC3)c2cc1OC	nt	0	nt	nt
O=S(=O)(Nc1c(S(=O)(=O)c2ccccc2)c2nc3ccccc3nc2n1C1CCCCC1)c1ccccc1	-3	4	-70*	6
CCCC1S/C(=N/N=C/c2ccco2)NC1=O (stereo not given)	-12	8	9	-7
Nc1cccc(C#Cc2ccc3c(=O)c4ccccc4oc3c2)c1	-11	-1	11	27
COc1ccc(C(=O)N(Cc2ccc(C(C)C)cc2)C2CCS(=O)(=O)C2)cc1 (stereo not given)	-11	1	nt	-2
CSc1ccccc1C(=O)Nc1ccc2c(c1)OCCO2	?	0	28	-10
CCCc1nc(SCC(=O)c2ccccc2)c2c(=O)n(C)c(=O)n(C)c2n1	14	-1	37	31*
CCOc1ccc(NC(=O)C2CC(=O)NC(=Nc3ccc(Cl)c(Cl)c3)S2)cc1 (stereo not given)	-7	0	nt	-9
COc1ccc2nc(-c3ccccc3)nc(SCC(=O)NCC3CCCO3)c2c1 (stereo not given)	3	-2	0	33*
CCOC(=O)c1cccc(C2=CC(=O)C[C@H](c3ccc(OC)c(OC)c3)C2)c1	-13	3	88	52*
Cn1cc(CN2CCC(n3nccc3NC(=O)c3ccccc3Cl)CC2)c2ccccc21	-4	0	-52*	-5
O=C(NCc1ccccc1Br)C1CCCN(C(=O)N2CCOc3ccccc32)C1 (stereo not given)	-7	0	nt	-6
Cn1c(=O)oc2cc(S(=O)(=O)Nc3ccccc3)ccc21	0	0	6	11
COc1ccc(CN2CCC(CNC(=O)NC3CCCCC3)CC2)cc1	3	1	-54*	2
OC(C[n+]1ccccc1Cl)c1ccccc1 (stereo not given)	nt	0	nt	nt
Cc1nc(N2CCOCC2)c2cc(-c3ccccc3)sc2n1	28	1	-57*	-10
Cc1cc(C)nc(S/C=C/C(=O)c2ccccc2F)n1	1	2	-85*	-17
